Measurements as given in PubChem BioAssay AID488789 (Broad Institute, 2010).
Entries with a potency or affinity are not part of this list. Records with an inconclusive call do not appear. Active and inactive are the calls of the source.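 The calls were made as follows: active = samples whose fitted half-maximal inhibition concentration is no more than ten times the top valid dose tested; inconclusive = flat response between -70 and -30, or invalid curve fit; inactive = flat within 30 of zero, potency above limit, or signal rising.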

What follows are molecules tested against Trypsin (Sus scrofa) (UniProt P00761) (assay: porcine trypsin inhibitors, dose response, selectivity assay for Rce1 protease inhibitor project, biochemical, quenched peptide fluorescence, cherry-pick (AID 488789;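 also: more negative means stronger trypsin inhibition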)). Details: quenched peptide cleavage fluorescence; series mostly up to 10 µM.
Sequence of Trypsin (Sus scrofa) (P00761 whole entry, looked up): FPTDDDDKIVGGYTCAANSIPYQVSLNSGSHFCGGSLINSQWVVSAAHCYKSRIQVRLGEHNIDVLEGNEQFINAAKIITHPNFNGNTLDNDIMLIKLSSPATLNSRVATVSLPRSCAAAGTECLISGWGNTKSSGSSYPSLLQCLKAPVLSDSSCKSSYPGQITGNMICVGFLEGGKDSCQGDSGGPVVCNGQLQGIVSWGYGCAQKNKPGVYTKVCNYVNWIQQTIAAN

outcome, inactive:
CCOc1ccccc1CNC(=O)c1cc2occc2n1C
N=c1c(C(=O)NCc2ccc(F)cc2)cc2c(=O)n3ccccc3nc2n1Cc1cccnc1
COc1ccc(N2CCN(C(=O)c3cc(-c4cccs4)nc4ccccc34)CC2)cc1
CC1CCC/C(=C\Nc2ccccc2C(=O)O)C1=O (configuration not stated)
Cc1cc(C)n(-c2nc3ccccc3c(=O)n2OCC(=O)N(C)C)n1
O=C(C1=C[C@@H](C2CC2)C[C@@H](OCc2ccc(CO)cc2)O1)N1CCN(Cc2ccccc2)CC1
CCCCNC(=S)NNC(=O)CCn1cc(C)cn1
O=C(O/N=C\c1ccc(N2CCCCC2)c([N+](=O)[O-])c1)c1cccc(C(F)(F)F)c1
Cc1ccsc1/C=N/NC(=O)c1nnn(-c2nonc2N)c1C(C)C
Nc1nonc1-n1nnc(C(=O)N/N=C/c2ccoc2)c1CSc1ccccc1
CCN(CC)c1ccc(/C=N/NC(=O)C(O)(c2ccccc2)c2ccccc2)o1
CN(C)c1ccc(/C=N/NC(=O)CNC(=O)c2ccco2)cc1
Cc1cccc(NC(=O)C2(c3ccc([N+](=O)[O-])cc3)CCCC2)c1
CCN(CC)CCN(C(=O)c1ccc2ccccc2c1)c1nc2ccc(F)cc2s1
COc1cccc(-c2c(C(=O)N/N=C/c3sccc3C)nnn2-c2nonc2N)c1
C/C(CC(=O)NCc1ccco1)=N\NC(=O)c1ccc([N+](=O)[O-])cc1Cl
CN(C)S(=O)(=O)c1ccc(NC(=O)/C=C/c2ccccc2Cl)cc1
O=C(O)CCCC[C@@H]1SC[C@@H]2NC(=O)N[C@@H]21
CCN(CC)CCN(C(=O)c1ccc2ccccc2c1)c1nc2cc3c(cc2s1)OCO3
Cc1cccc(OCCCN2C(=O)C(=O)c3cc(C)ccc32)c1
CS(=O)(=O)Cc1ccc(C(=O)N(CCc2ccccc2)Cc2ccccc2)cc1
CC1=NN(c2ccccc2)C(=O)/C1=C\c1ccc(Br)s1
O=S(=O)(c1ccc(-c2csc(Nc3ccc(F)cc3)n2)cc1)N1CCCC1
COc1ccc(NS(=O)(=O)c2ccc3oc(=O)c4[nH]c(=O)c(=O)n(C)c4c3c2)cc1
O=C(Nc1ccccc1N1CCOCC1)C1CCN(S(=O)(=O)c2ccc(F)cc2)CC1
COc1ccc(-c2cc(C(F)(F)F)nc(SCC(=O)N(C)Cc3cn(C)nc3C)n2)cc1OC
CCN(CC)c1ccc(C(=O)c2ccccc2C(=O)O)c(O)c1
CCN(CC)CCNC(=O)CSc1c2c(nc3cc(Cl)ccc13)CCCC2
O=C(/C=C/c1cn(-c2ccccc2)nc1-c1cccs1)NCCN1CCOCC1
O=C(Cn1c2ccccc2c(=O)c2ccccc21)Nc1ccccc1F
CCOc1ccc(NC(=O)CCSc2ccc(C)cc2)cc1
CCC(COC)NC(=O)CCc1nnc(Cc2cccc(C(F)(F)F)c2)o1 (configuration not stated)
COc1ccc(OC)c(NC(=O)c2cc3oc4ccccc4c3cc2O)c1
COc1ccccc1-n1c(-c2ccccc2)c[nH]c1=S
COc1ccc(-c2oc3ncn(Cc4ccco4)c(=N)c3c2-c2ccc(OC)cc2)cc1
CCn1c(COc2cccc(C)c2)nnc1SCC(=O)NC1CCCC1
CCOC(=O)C1CCCN(S(=O)(=O)c2cc3[nH]c(=O)c(=O)[nH]c3cc2C)C1 (configuration not stated)
